We go through 40 compounds from PubChem BioAssay.

Calls of active or inactive are those of the source.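 How the source made its calls, unless noted: active means visually confirmed hit in the image check and inhibition above 20%; inconclusive means visually confirmed hit but inhibition not above 20%; inactive means no visual hit in the image check.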

The nature of the first experiment: inhibitors of TNFa-induced NFkB p65 translocation, primary screen, imaging, HUVEC, MLSMR starter and 10KST1 sets (AID 438;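 active means inhibition above 20% together with a positive visual image hit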;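 further: compound added about 3h40 before a 20 min TNFalpha stimulation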;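 on inhibition: signal is the nuclear over cytoplasmic p65 intensity ratio per well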). Conditions: HUVEC TNFa-induced p65 nuclear translocation; cell count: measured here: nuclei count (cytotoxicity indicator), at 2.08 µM; inhibition: at 2 µM, stronger effect = higher value, 0% TNFa-plus-vehicle, 100% no-TNFa wells.
For `COc1cccc(C(=O)OC2CCCN(C)C2)c1` (stereo not given), the inhibition (in general, the change of the read-out against control, counted positive when it falls) is 1.2% (inactive) and the cell count was determined as 524.

On to `FC(F)(F)c1cccc(N2CCc3cn[nH]c32)c1`, for which the inhibition is 2.2% (inactive) and the cell count stood at 690.

With `Cc1cc(=O)oc(C)c1C(=O)NCCC1=CCCCC1`, the cell count is 603 and the inhibition is -7.1% (inactive).

Take `COCCNC(=O)C(C#N)c1nc2ccccc2nc1N1CCN(Cc2ccc3c(c2)OCO3)CC1` (stereo not given): the cell count stood at 737 and the inhibition is -8.1% (inactive).

As to `Cc1cc(CC(=O)O)c(C)cc1CC(=O)O`, the inhibition was -9.1% (inactive) and the cell count was found to be 590.

Regarding `Nc1nc2n(n1)C(c1cccs1)CC(c1ccc(F)cc1)N2` (stereo not given), the cell count is 385 and the inhibition was 5.4% (inactive).

Regarding `CCOC(=O)C1=Nc2ccccc2C1=[N+]=[N-]`, the cell count amounted to 714 and the inhibition is -2.2% (inactive).

For `CCc1nc2c(sc3nc(N4CCOCC4)c4c(c32)CC(C)(C)OC4)c(=O)o1`, the cell count stood at 537 and the inhibition was 0.8% (inactive).

`CC(=O)/C(C#N)=C1\NC(=O)C(Cc2ccccc2Cl)S1` (stereo not given): the inhibition is -10.1% (inactive) and the cell count was 605.

For `COC(=O)/C=c1/s/c(=C(\C#N)C(=O)NCc2ccco2)n(-c2ccccc2)c1=O`, the inhibition is 0.2% (inactive) and the cell count came to 395.

In the case of `O=C(NCCCN1CCOCC1)C1(c2ccccc2)CCOCC1`, the inhibition is -2% (inactive) and the cell count was determined as 610.

As to `CCN(CC)CCN1C(=O)C(=O)/C(=C(/O)c2c(C)[nH]c(C(=O)OC)c2C)C1c1ccccc1` (stereo not given), the inhibition was -3.9% (inactive) and the cell count came to 727.

As to `Cc1ccc(S(=O)(=O)c2cc3c(=O)n4cccc(C)c4nc3n(CC3CCCO3)c2=N)cc1` (stereo not given), the inhibition was -12.2% (inactive) and the cell count came to 573.

On to `COC(=O)C(NC(=O)c1ccco1)(Nc1nc(C)cs1)C(F)(F)F` (stereo not given), for which the cell count is 365 and the inhibition was -1.1% (inactive).

As to `CC(=O)C1=C(O)C(=O)N(c2ccc(Br)cn2)C1c1ccccc1F` (stereo not given), the cell count came out at 545 and the inhibition was -2.5% (inactive).

As to `Cc1ccc(S(=O)(=O)N(CC(O)CN2CCOCC2)c2cc(Cl)ccc2Cl)cc1` (stereo not given), the inhibition was -2.7% (inactive) and the cell count was found to be 597.

On to `CCNC(=O)COn1c(SCC(=O)NCC)nc2ccccc2c1=O`, for which the inhibition was 2.9% (inactive) and the cell count stood at 763.

In the case of `CCCOc1cccc(C2/C(=C(/O)c3ccc(F)cc3)C(=O)C(=O)N2CCN(C)C)c1` (stereo not given), the inhibition is -13.2% (inactive) and the cell count stood at 676.

For the compound `Cc1ccc(N(CN2C(=O)C3CC=CCC3C2=O)C(=O)c2ccco2)cc1Cl` (stereo not given), the cell count worked out at 419 and the inhibition was -4.5% (inactive).

As for `O=c1[nH]cnc2c1cnn2Cc1ccccc1`, the inhibition is -2.1% (inactive) and the cell count was found to be 509.

In the case of `COC(=O)C(NC(C)=O)(Nc1ccc(Br)cn1)C(F)(F)F` (stereo not given), the inhibition is 1.7% (inactive) and the cell count came to 555.

As to `COC(=O)/C=c1/s/c(=C(/C#N)C(=O)N2CCCCC2)n(-c2ccccc2)c1=O`, the inhibition is -0.7% (inactive) and the cell count came out at 585.

On to `O=c1c2sc3nc(N4CCOCC4)c4c(c3c2ncn1Cc1ccco1)CCCC4`, for which the cell count is 502 and the inhibition was 2.3% (inactive).

For the compound `COc1ccc(CC(=O)n2c(CC#N)nc3ccccc32)cc1OC`, the cell count is 598 and the inhibition is -10.9% (inactive).

Take `CCN(CC)CCN1C(=O)C(O)=C(C(=O)c2cc3ccccc3o2)C1c1cccnc1` (stereo not given): the cell count was determined as 423 and the inhibition was -6.8% (inactive).

With `COc1ccc(CSc2nnc3n(C)c(=O)c4c5c(sc4n23)CCCC5)cc1`, the inhibition is -1.3% (inactive) and the cell count was determined as 563.

Consider `CC(NC(=O)Nc1cccnc1)(C(F)(F)F)C(F)(F)F`, for which the inhibition was -5.1% (inactive) and the cell count is 706.

For `CCOC(=O)CSc1nnc(C)c(=O)[nH]1`, the inhibition is -5.5% (inactive) and the cell count stood at 670.

Turning to `O=S(=O)(/C=C/c1ccccc1)Nc1ccc2c(c1)OCO2`, the cell count was 371 and the inhibition is -6.3% (inactive).

For `Cn1c(=O)c2c3c(sc2n2c(SCC(=O)c4ccccc4)nnc12)COC(C)(C)C3`, the cell count is 532 and the inhibition is -12.7% (inactive).

As to `COc1cccc(C2C(C(=O)c3sc(C)nc3C)=C(O)C(=O)N2CCN2CCOCC2)c1OC` (stereo not given), the inhibition was -3.3% (inactive) and the cell count was found to be 403.

On to `NC(=O)C1CCN(C2OC(=O)c3ccccc32)CC1` (stereo not given), for which the inhibition is -1.7% (inactive) and the cell count was determined as 399.

On to `CCCCOC(=O)c1[nH]c(C)c(C(=O)OC)c1C`, for which the inhibition is -7.5% (inactive) and the cell count was determined as 604.

Consider `CCSc1nnc(NC(=O)C(C)(C(F)(F)F)C(F)(F)F)s1`, for which the cell count came out at 664 and the inhibition is -10.9% (inactive).

Consider `Cc1ccc(N2C(=O)CC3(CC4C=CC3C4)C2=O)cc1` (stereo not given), for which the inhibition is 6.2% (inactive) and the cell count was 637.

`Cn1c(NCC(O)c2ccccc2)nc2c1c(=O)n(Cc1ccc(Cl)cc1)c(=O)n2C` (stereo not given): the cell count was 676 and the inhibition was 8.4% (inactive).

For `N#Cc1nc(-c2ccc(F)cc2)oc1N1CCCC1`, the cell count worked out at 706 and the inhibition is -7.6% (inactive).

In the case of `COC(=O)/C(C#N)=C1/SC=C(C)N1c1ccccc1`, the inhibition is 4.9% (inactive) and the cell count stood at 611.

Take `COc1ccc2nc(/N=C(\N)NC(=O)C(C)(C)C)nc(C)c2c1`: the cell count came to 503 and the inhibition is -6.3% (inactive).

With `O=C(NCCCNCc1ccccc1)/C(=N\O)c1ccccc1`, the cell count stood at 518 and the inhibition was -4.7% (inactive).

A further experiment is described as follows: endothelial E-selectin expression blockers – imaging, HUVEC, immunofluorescence, MLSMR starter and 10KST1 sets, primary screen (AID 487).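 On inhibition: signal is fraction of cell area covered by stained E-selectin grains.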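 On nuclei count: 100% = median nuclei count of all wells on the same plate.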 Particulars: HUVEC TNFalpha-induced E-selectin immunofluorescence imaging, at 2 µM; inhibition: stronger effect = higher value; nuclei count: measured here: cell number, toxicity.
As for `COc1cccc(C(=O)OC2CCCN(C)C2)c1` (stereo not given), the nuclei count came out at 141% and the inhibition was -39.2% (inactive).

With `FC(F)(F)c1cccc(N2CCc3cn[nH]c32)c1`, the inhibition was -30.9% (inactive) and the nuclei count amounted to 178%.

With `Cc1cc(=O)oc(C)c1C(=O)NCCC1=CCCCC1`, the nuclei count stood at 114% and the inhibition was -25.9% (inactive).

On to `COCCNC(=O)C(C#N)c1nc2ccccc2nc1N1CCN(Cc2ccc3c(c2)OCO3)CC1` (stereo not given), for which the inhibition was 11.8% (inactive) and the nuclei count stood at 172%.

For `Cc1cc(CC(=O)O)c(C)cc1CC(=O)O`, the inhibition was -39.7% (inactive) and the nuclei count stood at 146%.

`Nc1nc2n(n1)C(c1cccs1)CC(c1ccc(F)cc1)N2` (stereo not given): the nuclei count came to 141% and the inhibition was -40.7% (inactive).

`CCOC(=O)C1=Nc2ccccc2C1=[N+]=[N-]`: the nuclei count was found to be 179% and the inhibition was 6.6% (inactive).

Turning to `CCc1nc2c(sc3nc(N4CCOCC4)c4c(c32)CC(C)(C)OC4)c(=O)o1`, the inhibition is -123% (inactive) and the nuclei count stood at 140%.

Consider `CC(=O)/C(C#N)=C1\NC(=O)C(Cc2ccccc2Cl)S1` (stereo not given), for which the inhibition is 31.2% (inactive) and the nuclei count was 179%.

For the compound `COC(=O)/C=c1/s/c(=C(\C#N)C(=O)NCc2ccco2)n(-c2ccccc2)c1=O`, the inhibition is -54.5% (inactive) and the nuclei count turned out to be 129%.

`O=C(NCCCN1CCOCC1)C1(c2ccccc2)CCOCC1`: the inhibition was 14.3% (inactive) and the nuclei count came out at 91.3%.

On to `CCN(CC)CCN1C(=O)C(=O)/C(=C(/O)c2c(C)[nH]c(C(=O)OC)c2C)C1c1ccccc1` (stereo not given), for which the inhibition was -88% (inactive) and the nuclei count was 165%.

As for `Cc1ccc(S(=O)(=O)c2cc3c(=O)n4cccc(C)c4nc3n(CC3CCCO3)c2=N)cc1` (stereo not given), the inhibition was 34.6% (inactive) and the nuclei count came out at 107%.

Consider `COC(=O)C(NC(=O)c1ccco1)(Nc1nc(C)cs1)C(F)(F)F` (stereo not given), for which the inhibition was -89.2% (inactive) and the nuclei count was 178%.

On to `CC(=O)C1=C(O)C(=O)N(c2ccc(Br)cn2)C1c1ccccc1F` (stereo not given), for which the nuclei count stood at 131% and the inhibition was -45.7% (inactive).

Take `Cc1ccc(S(=O)(=O)N(CC(O)CN2CCOCC2)c2cc(Cl)ccc2Cl)cc1` (stereo not given): the nuclei count was 112% and the inhibition was -35% (inactive).

For the compound `CCNC(=O)COn1c(SCC(=O)NCC)nc2ccccc2c1=O`, the inhibition was 10% (inactive) and the nuclei count amounted to 174%.

For `CCCOc1cccc(C2/C(=C(/O)c3ccc(F)cc3)C(=O)C(=O)N2CCN(C)C)c1` (stereo not given), the inhibition was -51.1% (inactive) and the nuclei count is 132%.

With `Cc1ccc(N(CN2C(=O)C3CC=CCC3C2=O)C(=O)c2ccco2)cc1Cl` (stereo not given), the inhibition is 32.8% (inactive) and the nuclei count worked out at 102%.

On to `O=c1[nH]cnc2c1cnn2Cc1ccccc1`, for which the inhibition was -58.3% (inactive) and the nuclei count worked out at 145%.

For `COC(=O)C(NC(C)=O)(Nc1ccc(Br)cn1)C(F)(F)F` (stereo not given), the nuclei count came out at 88.1% and the inhibition is 54.1% (inactive).

Regarding `COC(=O)/C=c1/s/c(=C(/C#N)C(=O)N2CCCCC2)n(-c2ccccc2)c1=O`, the inhibition is -20.5% (inactive) and the nuclei count turned out to be 90.8%.

Turning to `O=c1c2sc3nc(N4CCOCC4)c4c(c3c2ncn1Cc1ccco1)CCCC4`, the inhibition was -62.8% (inactive) and the nuclei count is 143%.

With `COc1ccc(CC(=O)n2c(CC#N)nc3ccccc32)cc1OC`, the inhibition was -32.4% (inactive) and the nuclei count was found to be 112%.

With `CCN(CC)CCN1C(=O)C(O)=C(C(=O)c2cc3ccccc3o2)C1c1cccnc1` (stereo not given), the inhibition is 14.8% (inactive) and the nuclei count came to 163%.

Consider `COc1ccc(CSc2nnc3n(C)c(=O)c4c5c(sc4n23)CCCC5)cc1`, for which the inhibition is -140% (inactive) and the nuclei count was determined as 184%.

As to `CC(NC(=O)Nc1cccnc1)(C(F)(F)F)C(F)(F)F`, the inhibition was -177% (inactive) and the nuclei count came to 184%.

Consider `CCOC(=O)CSc1nnc(C)c(=O)[nH]1`, for which the inhibition is -201% (inactive) and the nuclei count is 163%.

On to `O=S(=O)(/C=C/c1ccccc1)Nc1ccc2c(c1)OCO2`, for which the inhibition was -96.3% (inactive) and the nuclei count turned out to be 154%.

As for `Cn1c(=O)c2c3c(sc2n2c(SCC(=O)c4ccccc4)nnc12)COC(C)(C)C3`, the inhibition is 44.5% (inactive) and the nuclei count came to 48.5%.

Take `COc1cccc(C2C(C(=O)c3sc(C)nc3C)=C(O)C(=O)N2CCN2CCOCC2)c1OC` (stereo not given): the nuclei count was found to be 140% and the inhibition was -65.8% (inactive).

For the compound `NC(=O)C1CCN(C2OC(=O)c3ccccc32)CC1` (stereo not given), the inhibition is -148% (inactive) and the nuclei count came to 160%.

Turning to `CCCCOC(=O)c1[nH]c(C)c(C(=O)OC)c1C`, the nuclei count is 98.7% and the inhibition is 50.3% (inactive).

With `CCSc1nnc(NC(=O)C(C)(C(F)(F)F)C(F)(F)F)s1`, the inhibition was -107% (inactive) and the nuclei count came to 183%.

In the case of `Cc1ccc(N2C(=O)CC3(CC4C=CC3C4)C2=O)cc1` (stereo not given), the nuclei count worked out at 115% and the inhibition is -47.9% (inactive).

With `Cn1c(NCC(O)c2ccccc2)nc2c1c(=O)n(Cc1ccc(Cl)cc1)c(=O)n2C` (stereo not given), the inhibition was -18% (inactive) and the nuclei count amounted to 103%.

Regarding `N#Cc1nc(-c2ccc(F)cc2)oc1N1CCCC1`, the nuclei count stood at 148% and the inhibition was 24.6% (inactive).

For `COC(=O)/C(C#N)=C1/SC=C(C)N1c1ccccc1`, the inhibition is -42.5% (inactive) and the nuclei count came out at 115%.

On to `COc1ccc2nc(/N=C(\N)NC(=O)C(C)(C)C)nc(C)c2c1`, for which the nuclei count stood at 184% and the inhibition was -18.6% (inactive).

On to `O=C(NCCCNCc1ccccc1)/C(=N\O)c1ccccc1`, for which the nuclei count came out at 164% and the inhibition is -1% (inactive).
